Assay outcomes: PubChem, SRMLSC
NADH enzymes: inhibition of NAD/NADH coupling enzymes, library profiling; IC50, µM (doses to about 10 µM); 65,000 tested, 0.02% active; AID 774; coupled PK/LDH NADH assays, four targets;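 active = single-dose screening hits from any of four coupled enzyme assays that gave an IC50 when retested across doses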;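 note: the DPM-DC format reads NADH fluorescence rather than 340 nm absorbance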
MK inhibit: inhibitors of Streptococcus pneumoniae mevalonate kinase; purified MK, PK/LDH-coupled NADH absorbance 340 nm; inhibition, % at 10 µM; 65,000 tested, 0.48% active;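 active = ranked among the strongest by inhibition in the single 10 µM screen, a fixed top-ranked set picked for dose follow-up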
Autofluor 339: intrinsic fluorescence of library compounds, ex339/em460 – biochemical, MLSMR library, data from DPM-DC assay, artefact control, profiling panel; 65,000 tested, 5.5% active; fluorescence fold increase at 10 µM; compound autofluorescence, ex339/em460 nm, NADH buffer; active compounds read high; 1 = no-compound wells, NADH background;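 active = at 10 µM, mean starting fluorescence two-fold or more over control wells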;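 note: signal is the first read of a kinetic run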
Spn PMK inh: S. pneumoniae PMK inhibition; purified PMK, PK/LDH-coupled NADH absorbance 340 nm; inhibition, % at 10 µM; 65,000 tested, 0.49% active; AID 539;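 active = top-ranked compounds by inhibition in the single 10 µM screen, taking a fixed number of the strongest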
DPM-DC inhibit: blocks S. pneumoniae diphosphomevalonate decarboxylase | purified DPM-DC, PK/LDH coupled NADH fluorescence | calls only at 10 µM | 65,000 tested, 0.49% active | AID 556;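 active = the 320 compounds with the highest percent inhibition in the single-dose primary screen, excluding strongly autofluorescent ones, cut at about 32% in these data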;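 note: kinetic rate of NADH fluorescence loss reporting ADP formed by the decarboxylase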
A340 absorber: absorbance at 340 nm; fold change at 10 µM; AID 708; compound absorbance at 340 nm, fold over control; 65,000 tested, under 10 active;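 active = at 10 µM dose, initial 340 nm absorbance at least 2 fold that of control wells; inactive = change under 2 fold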;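 note: initial absorbance extrapolated from kinetic A340 decline of NADH oxidation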
Large screens that a line does not name were inactive. Sampled rows, rich in hits. Any-hit rate of the full collection: about 6.5%.

Nc1cc(N)nc(SCC(=O)NCC2CCCO2)n1 (stereo not drawn)	none
Cc1ccc(-n2c(SCC(=O)NCc3ccco3)nnc2-c2cccnc2)c(C)c1	DPM-DC inhibit active
COc1nc(-c2ccccc2)ccc1-c1noc(-c2ccc(F)cc2)n1	Autofluor 339 3.84 (not shown: DPM-DC inhibit)
COc1ccc(CN(C)CCc2ccccn2)c(OC)c1OC	MK inhibit 68
CCOC(=O)COc1ccc2cc(C(=O)OCC)c(=O)oc2c1	Autofluor 339 2.34 (not shown: DPM-DC inhibit)
Cc1cc2n(n1)C(c1ccc3c(c1)OCO3)Nc1c(C)cccc1-2 (stereo not drawn)	Autofluor 339 2.2
CC(=O)c1ccc(S(=O)(=O)N(Cc2cc3cc4c(cc3[nH]c2=O)OCCO4)CC2CCCO2)cc1 (stereo not drawn)	none (no result: MK inhibit)
O=C(NCCN1CCOCC1)c1ccc2c(c1)N(Cc1ccccc1)C(=O)CS2	none
O=C(Nc1ccc(N2CCOCC2)cc1)c1ccc2nc(-c3ccco3)c(-c3ccco3)nc2c1	none
Fc1ccc(-c2nnc3ccc(N4CCc5ccccc5C4)nn23)cc1	none
COc1ccc(NC(=O)c2oc3ccccc3c2NC(=O)COc2ccccc2OC)c(OC)c1	Autofluor 339 5.01 (not shown: DPM-DC inhibit)
Cc1oc2c(C)c3oc(=O)c4c(c3cc2c1C)CCC4	none
Nc1cc(C(=O)O)ccc1Nc1ccccc1	DPM-DC inhibit active
Cc1nc2[nH]c(=O)c3c(n2n1)NC1=C(C(=O)CC(C)(C)C1)C3c1ccccc1 (stereo not drawn)	Autofluor 339 3.96 (not shown: DPM-DC inhibit)
CCCCNc1nc2c(c(=O)n(C)c(=O)n2C)n1CCC	Spn PMK inh 26
CN(C)c1oc(-c2ccccc2F)nc1C#N	Autofluor 339 2.4 (not shown: DPM-DC inhibit)
COC(=O)c1ccc2ccn(CC(=O)NC(C)C)c2c1	Autofluor 339 2.1 (not shown: DPM-DC inhibit)
CC(=O)c1cc2c(cc1NC(=O)CCCC(=O)O)OCO2	none
N#Cc1nc(-c2ccc(OCc3ccccc3)cc2)oc1NCc1cccnc1	none
CCCCc1cc2c(c(NC(=O)CC)n1)c(=O)oc1ccccc12	Autofluor 339 2.25
O=C(Nc1nnc(-c2ccncc2)s1)C1CCCO1 (stereo not drawn)	Autofluor 339 3.7 (not shown: DPM-DC inhibit)
COc1ccc(Cn2c(CCC(=O)Nc3ccc(CC#N)cc3)nc3cccnc32)cc1	none
CCOC(=O)N1CCN(C(=O)CCc2c(C)nc3nc(C)nn3c2C)CC1	none
CCOC(=O)C1CCCN(C(=O)CN2CCN(Cc3ccc(Cl)cc3)C2=O)C1 (stereo not drawn)	none
CCOC(=O)CSc1nc2ccsc2c(=O)n1C1CCN(C(=O)OCC)CC1	none
CCOC(=O)C1CCCN(Cc2cc(Br)c(OC)cc2OC)C1 (stereo not drawn)	MK inhibit 50.0
O=C(NC(C(=O)c1ccccc1)N1CCCCC1)c1ccccc1 (stereo not drawn)	none
CCOC(=O)N1CCN(C(=O)c2cc(C)c3c(C)nn(-c4ccccc4)c3n2)CC1	none
Cn1c(N2CCC(C(N)=O)CC2)nc2c1c(=O)n(Cc1ccc(Br)cc1)c(=O)n2C	none
COc1ccccc1-c1nnc(Nc2nc3c(OC)cccc3s2)o1	none
O=C(COC(=O)Cc1cccs1)Nc1ccccc1	none
Cc1csc2nc(=O)c3ccccc3n12	Autofluor 339 3.67 (not shown: DPM-DC inhibit)
COCCNC(=O)C(c1ccc(C)o1)N(Cc1ccc(OC)cc1)C(=O)Cn1nnc2ccccc21 (stereo not drawn)	Spn PMK inh 25
N#CCCCCN1c2cccc3cccc(c23)S1(=O)=O	Autofluor 339 3.74 (not shown: DPM-DC inhibit)
CC(C)Cn1c(N)c(S(=O)(=O)c2cccs2)c2nc3ccccc3nc21	Autofluor 339 3.86 (not shown: DPM-DC inhibit)
O=C(CSc1ccc2nnc(-c3cccnc3)n2n1)NCc1ccc2c(c1)OCO2	none
CN1CCN(Cc2nc3c(c(=O)n(C)c(=O)n3C)n2Cc2ccccc2Cl)CC1	none
Cc1cc(=O)oc2cc(OCC(=O)N3c4ccccc4CC3C)ccc12 (stereo not drawn)	none
Nc1ccc2c3c(cccc13)CC2	Autofluor 339 2.33 (not shown: DPM-DC inhibit)
COC(=O)c1sc(N2C(=O)C(O)=C(C(=O)c3ccc(C)o3)C2c2ccc(F)cc2)nc1C (stereo not drawn)	none
COc1cc(CNc2ccc3c(c2)CCC3)cc(OC)c1O	MK inhibit 44
CCn1c(SCC(=O)Nc2nc3ccc(C)cc3s2)nc2c(c1=O)SC(C)C2 (stereo not drawn)	none
